Experimental data as given in PubChem BioAssay (EPA / NIEHS).
Calls of active or inactive are those of the source. Rule for the calls: active = hit-call score of the fitted dose curve at least 0.9, where 1 is the maximum; inactive = score below 0.9.

Legend:
[1] = read-out: C-C motif chemokine 2 (Homo sapiens) (UniProt P13500); test: BSK_KF3CT_MCP1: BioMAP Diversity Plus: KF3CT Assay for Monocyte Chemoattractant Protein 1 (MCP1/CCL2) Biomarker Activity (AID 2283073); settings: primary human keratinocytes with fibroblasts; actives raise or lower the signal
Procedure, shortened: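 Human keratinocyte–foreskin fibroblast co-culture; MCP-1 measured by ELISA 24 h after dosing. Bidirectional fit vs DMSO; cytotoxicity tracked by SRB total protein in parallel cultures.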

[2] = read-out: Matrix Metallopeptidase 9 (MMP9), MMP9 (gene 4318); test: BSK_KF3CT_MMP9: BioMAP Diversity Plus: KF3CT Assay for Matrix Metallopeptidase 9 (MMP9) Biomarker Activity (AID 2283074); settings: primary human keratinocytes with fibroblasts; actives raise or lower the signal;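 for AC50: MMP9 protein level quantified by ELISA in the co-culture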
Procedure, shortened: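 ELISA read-out of MMP-9 at 24 h post-dosing in a co-culture of human skin keratinocytes and foreskin fibroblasts. Gain or loss of signal was fitted in both directions against DMSO.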

CD40, CD40 (gene 958) = test: BSK_LPS_CD40: BioMAP Diversity Plus: LPS Assay for CD40 Biomarker Activity (AID 2283076); settings: primary human HUVEC with PBMC; actives raise or lower the signal
Procedure, shortened: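 HUVEC plus PBMC co-culture stimulated with LPS; CD40 quantified by ELISA 24 h after compound dosing. Fitting was bidirectional relative to DMSO. SRB staining of parallel cultures flagged overt cytotoxicity.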

[3] = read-out: E-selectin (Homo sapiens) (UniProt P16581); test: BSK_LPS_Eselectin: BioMAP Diversity Plus: LPS Assay for Eselectin Biomarker Activity (AID 2283077); settings: primary human HUVEC with PBMC; actives raise or lower the signal
Procedure, shortened: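 Human umbilical vein endothelial cells co-cultured with PBMC under LPS stimulation; cell-surface E-selectin measured by ELISA 24 h after dosing. Change in either direction versus DMSO, with SRB total-protein staining in parallel cultures for cytotoxicity.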

[4] = read-out: Interleukin-8 (IL8), CXCL8 (gene 3576); test: BSK_LPS_IL8: BioMAP Diversity Plus: LPS Assay for Interleukin-8 (IL8) Biomarker Activity (AID 2283078); settings: primary human HUVEC with PBMC; actives raise or lower the signal
Procedure, shortened: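 Human umbilical vein endothelial cells co-cultured with PBMC, LPS-stimulated, exposed to compound for 24 h. IL-8 quantified by ELISA; fitted in both directions against DMSO, with SRB total-protein staining of parallel cultures for cytotoxicity.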

[5] = BSK_LPS_SRB: Viability Assessment in the BioMAP Diversity Plus: LPS Assay (AID 2283079); settings: primary human HUVEC with PBMC;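 note: total protein by sulforhodamine B absorbance as a cytotoxicity measure; measured one day after compound addition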
Procedure, shortened: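 Co-culture of human umbilical vein endothelial cells and PBMC, read 24 h after dosing. Total protein by 0.1% SRB staining after 10% TCA fixation, absorbance at 560 nm; bidirectional fit against DMSO.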

[6] = read-out: Monocyte Chemoattractant Protein-1 (MCP1), CCL2 (gene 6347); test: BSK_LPS_MCP1: BioMAP Diversity Plus: LPS Assay for Monocyte Chemoattractant Protein-1 (MCP1) Biomarker Activity (AID 2283081); settings: primary human HUVEC with PBMC; actives raise or lower the signal;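 for AC50: secreted MCP-1 protein quantified by ELISA in culture supernatant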
Procedure, shortened: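 Human umbilical vein endothelial cells co-cultured with PBMC, LPS-stimulated; secreted MCP-1 measured by ELISA 24 h after compound addition. Bidirectional curve fitting against DMSO baseline; SRB total-protein staining in parallel cultures for cytotoxicity.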

[7] = read-out: urokinase plasminogen activator (uPA), PLAU (gene 5328); test: BSK_KF3CT_uPA: BioMAP Diversity Plus: KF3CT Assay for urokinase plasminogen activator (uPA) Biomarker Activity (AID 2283075); settings: primary human keratinocytes with fibroblasts; actives raise or lower the signal
Procedure, shortened: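 Skin co-culture (keratinocytes + foreskin fibroblasts), human primary; 24 h post-dose; uPA by ELISA; gain/loss fit vs DMSO baseline.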

[8] = read-out: Interleukin-1 alpha (IL1a), IL1A (gene 3552); test: BSK_LPS_IL1a: BioMAP Diversity Plus: LPS Assay for Interleukin-1 alpha (IL1a) Biomarker Activity (AID 2283080); settings: primary human HUVEC with PBMC; actives raise or lower the signal
Procedure, shortened: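 Human umbilical vein endothelial cells co-cultured with PBMC and stimulated with LPS; IL-1a measured by ELISA 24 h after dosing. Bidirectional fitting against DMSO; cytotoxicity checked by SRB staining in parallel cultures.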

E-selectin (Homo sapiens), sequence (P16581 whole entry, looked up): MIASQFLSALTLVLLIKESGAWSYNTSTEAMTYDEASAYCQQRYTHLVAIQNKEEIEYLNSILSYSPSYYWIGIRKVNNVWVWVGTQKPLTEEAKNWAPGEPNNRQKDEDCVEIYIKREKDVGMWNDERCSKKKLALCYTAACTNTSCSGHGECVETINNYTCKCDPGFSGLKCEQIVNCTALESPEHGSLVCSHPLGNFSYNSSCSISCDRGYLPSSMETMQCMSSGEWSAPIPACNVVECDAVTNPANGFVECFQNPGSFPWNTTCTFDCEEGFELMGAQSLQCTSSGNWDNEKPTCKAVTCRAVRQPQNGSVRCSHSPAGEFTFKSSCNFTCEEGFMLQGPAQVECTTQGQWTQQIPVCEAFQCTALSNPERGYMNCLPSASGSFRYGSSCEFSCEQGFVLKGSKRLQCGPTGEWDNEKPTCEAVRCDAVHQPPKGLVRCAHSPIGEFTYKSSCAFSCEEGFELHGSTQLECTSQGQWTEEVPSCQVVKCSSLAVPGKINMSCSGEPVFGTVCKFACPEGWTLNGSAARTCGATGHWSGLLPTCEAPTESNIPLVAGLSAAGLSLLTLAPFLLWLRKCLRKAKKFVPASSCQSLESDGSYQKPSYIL

C=CCc1ccc(OC)c(OC)c1
outcome [1]: inactive | outcome [2]: inactive | outcome (CD40, CD40 (gene 958)): inactive | outcome [3]: inactive | outcome [4]: inactive | outcome [5]: inactive | outcome [6]: inactive

O=C(O)CN(CC(=O)O)CC(=O)O
outcome [1]: inactive | outcome [2]: inactive | outcome [7]: inactive | outcome (CD40, CD40 (gene 958)): inactive | outcome [3]: inactive | outcome [4]: inactive | outcome [5]: inactive | outcome [8]: inactive | outcome [6]: inactive

CN(C)C(=O)NC1(c2ccccc2)CCN(CCC[C@]2(c3ccc(Cl)c(Cl)c3)CCCN(C(=O)c3ccccc3)C2)CC1
outcome [1]: inactive | outcome [2]: inactive | outcome (CD40, CD40 (gene 958)): inactive | outcome [3]: inactive | AC50 [4]: 8.1 µM (active) | outcome [5]: inactive | outcome [8]: inactive | outcome [6]: inactive

CC(C)COC(=O)CCCCC(=O)OCC(C)C
outcome [1]: inactive | outcome [2]: inactive | outcome [7]: inactive | outcome (CD40, CD40 (gene 958)): inactive | outcome [3]: inactive | outcome [4]: inactive | outcome [5]: inactive | outcome [8]: inactive | outcome [6]: inactive

Oc1ccccc1O
AC50 [1]: 1.14 µM (active) | AC50 [2]: 8.72 µM (active) | AC50 (CD40, CD40 (gene 958)): 7.33 µM (active) | outcome [3]: inactive | outcome [4]: inactive | AC50 [5]: 7.37 µM (active) | outcome [8]: inactive | outcome [6]: inactive

CC1(C)C(=O)NC(=O)N1CO
outcome [1]: inactive | outcome [2]: inactive | outcome [7]: inactive | outcome (CD40, CD40 (gene 958)): inactive | outcome [3]: inactive | outcome [4]: inactive | outcome [5]: inactive | outcome [6]: inactive

O=C1c2c(O)cccc2Cc2cccc(O)c21
AC50 [1]: 20 µM (active) | AC50 [2]: 10.2 µM (active) | outcome (CD40, CD40 (gene 958)): inactive | outcome [3]: inactive | outcome [4]: inactive | outcome [5]: inactive | outcome [8]: inactive | outcome [6]: inactive

Cc1c(C)c2c(c(C)c1O)CCC(C)(COc1ccc(CC3SC(=O)NC3=O)cc1)O2 (centres undefined)
AC50 [1]: 15.1 µM (active) | AC50 [2]: 12.7 µM (active) | AC50 (CD40, CD40 (gene 958)): 28.7 µM (active) | AC50 [3]: 30.3 µM (active) | AC50 [4]: 32.1 µM (active) | AC50 [5]: 26.3 µM (active) | AC50 [6]: 30.8 µM (active)

CN(C)CCCN1c2ccccc2Sc2ccc(Cl)cc21
outcome [1]: inactive | AC50 [2]: 31.6 µM (active) | AC50 [7]: 30.3 µM (active) | AC50 (CD40, CD40 (gene 958)): 25.3 µM (active) | outcome [3]: inactive | AC50 [4]: 23.9 µM (active) | AC50 [5]: 24.9 µM (active) | AC50 [6]: 26 µM (active)

CC(C)OC(=O)C(C)(C)Oc1ccc(C(=O)c2ccc(Cl)cc2)cc1
outcome [1]: inactive | outcome [2]: inactive | AC50 (CD40, CD40 (gene 958)): 29.4 µM (active) | outcome [3]: inactive | AC50 [4]: 32 µM (active) | AC50 [5]: 27.8 µM (active) | AC50 [6]: 29.7 µM (active)

N[C@@H](Cc1c[nH]c2ccccc12)C(=O)O
outcome [1]: inactive | outcome [2]: inactive | outcome [7]: inactive | outcome (CD40, CD40 (gene 958)): inactive | outcome [3]: inactive | outcome [4]: inactive | outcome [5]: inactive | outcome [6]: inactive

CCCCC(CC)COC(=O)CCCCCCCC(=O)OCC(CC)CCCC (centres undefined)
outcome [1]: inactive | outcome [2]: inactive | outcome (CD40, CD40 (gene 958)): inactive | outcome [3]: inactive | outcome [4]: inactive | outcome [5]: inactive | outcome [6]: inactive

CCN(CC)CCOc1ccc(C(=C(Cl)c2ccccc2)c2ccccc2)cc1
AC50 [1]: 14.3 µM (active) | AC50 [2]: 11.7 µM (active) | AC50 [7]: 13.7 µM (active) | AC50 (CD40, CD40 (gene 958)): 8.67 µM (active) | AC50 [3]: 13.3 µM (active) | AC50 [4]: 11.3 µM (active) | AC50 [5]: 10.4 µM (active) | AC50 [6]: 14.3 µM (active)

NCCOCCOCCN
outcome [1]: inactive | outcome [2]: inactive | outcome [7]: inactive | outcome (CD40, CD40 (gene 958)): inactive | outcome [3]: inactive | outcome [4]: inactive | outcome [5]: inactive | outcome [6]: inactive

COc1ccc(OC(F)(F)F)cc1CN[C@H]1CCCN[C@H]1c1ccccc1
outcome [1]: inactive | outcome [2]: inactive | outcome [7]: inactive | AC50 (CD40, CD40 (gene 958)): 26.6 µM (active) | outcome [3]: inactive | AC50 [4]: 9.98 µM (active) | AC50 [5]: 20 µM (active) | outcome [8]: inactive | AC50 [6]: 7.98 µM (active)

CCCCc1nc2cccnc2n1Cc1ccc(-c2ccccc2-c2nnn[nH]2)cc1
outcome [1]: inactive | AC50 [2]: 0.0268 µM (active) | outcome [7]: inactive | outcome (CD40, CD40 (gene 958)): inactive | outcome [3]: inactive | outcome [4]: inactive | outcome [5]: inactive | outcome [8]: inactive | outcome [6]: inactive

CN(C)C(=O)NC1(c2ccccc2)CCN(CC[C@@]2(c3ccc(F)c(F)c3)CN(C(=O)c3ccccc3)CCO2)CC1
outcome [1]: inactive | outcome [2]: inactive | outcome [7]: inactive | outcome (CD40, CD40 (gene 958)): inactive | outcome [3]: inactive | outcome [4]: inactive | outcome [5]: inactive | outcome [8]: inactive | outcome [6]: inactive

CCCCCCC(CCCCCCCCCCC(=O)OCC(COC(C)=O)OC(C)=O)OC(C)=O (centres undefined)
outcome [1]: inactive | outcome [2]: inactive | outcome [7]: inactive | outcome (CD40, CD40 (gene 958)): inactive | outcome [3]: inactive | outcome [4]: inactive | outcome [5]: inactive | outcome [6]: inactive

COC(=O)CCC(=O)OC
outcome [1]: inactive | outcome [2]: inactive | outcome (CD40, CD40 (gene 958)): inactive | outcome [3]: inactive | outcome [4]: inactive | outcome [5]: inactive | outcome [6]: inactive

CCCCCCC(C=O)=Cc1ccccc1
outcome [1]: inactive | outcome [2]: inactive | outcome [7]: inactive | outcome (CD40, CD40 (gene 958)): inactive | outcome [3]: inactive | AC50 [4]: 30.2 µM (active) | AC50 [5]: 29.3 µM (active) | outcome [6]: inactive

Cc1occc(=O)c1O
outcome [1]: inactive | outcome [2]: inactive | outcome (CD40, CD40 (gene 958)): inactive | outcome [3]: inactive | outcome [4]: inactive | outcome [5]: inactive | outcome [8]: inactive | outcome [6]: inactive

CC(N)=O
outcome [1]: inactive | outcome [2]: inactive | outcome (CD40, CD40 (gene 958)): inactive | outcome [3]: inactive | outcome [4]: inactive | outcome [5]: inactive | outcome [6]: inactive

Nc1nc(Cl)nc2c1ncn2[C@H]1C[C@H](O)[C@@H](CO)O1
outcome [1]: inactive | outcome [2]: inactive | AC50 (CD40, CD40 (gene 958)): 2.29 µM (active) | outcome [3]: inactive | AC50 [4]: 0.628 µM (active) | AC50 [5]: 0.814 µM (active) | AC50 [6]: 0.659 µM (active)

CCCCCCCCCCCCCCOS(=O)(=O)O
AC50 [1]: 8.92 µM (active) | AC50 [2]: 8.96 µM (active) | outcome (CD40, CD40 (gene 958)): inactive | outcome [3]: inactive | outcome [4]: inactive | outcome [5]: inactive | outcome [6]: inactive
